# HT1080-NT tox: kills 2HG-producing HT-1080-NT fibrosarcoma cells; HT-1080-NT fibrosarcoma viability, CellTiter-Glo ATP luminescence, 48 h; Potency, µM (top dose mostly 46.1 µM), for inactives: at the highest dose activity, negative = less viability, usual class: cytotoxic; 360,000 compounds, 1.6% hits;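 further: NT is the 2HG producing partner of a matched IDH1 knockdown line; potency means the concentration at half of the fitted maximal effect; 0% = DMSO-treated cells and -100% = media-only wells without cells; nearly all actives have a fitted effect of over 55% in size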
#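 Viability of the 2HG-overproducing fibrosarcoma line after 48 hours of compound exposure at 37 degrees C was determined by luminescence with CellTiter-Glo, and concentration-effect curves were then fitted and categorized.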
# HT1080 IDH1KD tx: kills HT-1080 cells with IDH1 knockdown | HT-1080 IDH1 knockdown viability, ATP luminescence, 48 h | Potency, µM (doses to about 46.1 µM), without a hit: at the highest dose activity, negative = toxicity, actives largely listed as cytotoxic | 360,000 compounds, 2% hits | AID 686971;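 further: potency means the concentration at half of the fitted maximal effect; 0% = DMSO wells and -100% = cell-free medium wells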
#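 CellTiter-Glo luminescence after 48 h compound exposure at 37 degrees C of IDH1-knockdown HT-1080 cells in 5% FBS RPMI. %Activity scaled between DMSO wells and cell-free media wells, with curves fitted and assigned curve classes.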
# DT40 TDP1 CPT: growth inhibition of DT40 Tdp1-/-;hTDP1 cells with camptothecin (screen for TDP1 inhibitors). chicken DT40 Tdp1-/-;hTDP1 cells + 20 nM CPT, ATP luminescence, 48 h. Potency, µM (highest dose often 46.2 µM), inactives show at the highest dose activity change, negative = growth inhibition, usual class: inhibitors. 420,000 compounds, 12% hits; further: potency means the concentration at half of the fitted maximal effect; nearly all actives have a fitted effect of over 55% in size
#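 Cell growth measured by CellTiter-Glo luminescence after a minimum 48 h, 37 C compound exposure with 20 nM CPT in Tdp1-knockout DT40 cells stably expressing hTDP1, seeded 400/well; qHTS titration format.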
# DT40 TDP1 no CPT: qHTS for Inhibitors of human tyrosyl-DNA phosphodiesterase 1 (TDP1): qHTS in cells in absence of CPT; DT40 Tdp1-/- hTDP1 cells, no CPT, ATP luminescence, 48 h; Potency, µM (top dose mostly 46.2 µM), inactives show at the top dose activity change, negative = growth inhibition, usual class: inhibitors; 420,000 compounds, 15% hits; AID 686978, 2013; further: potency means the concentration at half of the fitted maximal effect; nearly all actives have a fitted effect of over 55% in size
#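 Stably hTDP1-transfected Tdp1-null chicken DT40 cells were treated with library compounds minus camptothecin and grown for at least 48 hr at 37 °C, after which cellular ATP was quantified by luminescence.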
# IL1B secr inh: inhibitors of inflammasome signaling (IL-1 beta secretion); THP-1 LPS/ATP IL-1B secretion, AlphaLISA, 16 h; stronger effect = lower value; activity change, % at 57.5 µM; 360,000 compounds, 4.7% hits; AID 743279; in the data active means activity change below about -50%; inconclusive means mostly about -30% to -49%
#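 Secreted IL-1B measured by AlphaLISA bead assay after 16 h compound exposure of THP-1 cells; compounds (final up to 57.5 uM) added 1 h before LPS (250 ng/mL) and ATP (1.25 mM) stimulation; lower signal means less secretion.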
# An asterisk follows results filed as active; i = inactive; ? = inconclusive; · = no result given; [ ] = dose if it differs, or a comment. This is a sample that favours compounds with a hit; in the whole collection about 19% have one here. Unless noted, the call rests on the fitted dose curve; in most records, active means well fitted curve in the direction sought with a large enough effect; inconclusive means small, poorly fitted or top-dose-only effect, or another doubt; inactive means no such curve, though single readings can be large; an effect the other way counts as inactive or inconclusive. Unless noted, on the % scale 0 is the no-effect control and ±100 the full control effect.
SMILES,HT1080-NT tox,HT1080 IDH1KD tx,DT40 TDP1 CPT,DT40 TDP1 no CPT,IL1B secr inh
COc1cc(C(=O)OC(COCCC(C)C)CN2CCOCC2)cc(OC)c1OC (centres undefined),·,·,3%,-24%,·
COc1ccccc1N(CC(=O)NCCSCc1ccco1)S(=O)(=O)c1ccccc1,21%,1%,18µM*,16µM*,0
CC(C)(C)C1CCc2nc(NC(=O)c3cccc(Cl)c3)sc2C1 (centres undefined),·,·,?,23µM*,·
O=C1NC[C@H](CCCCN2C[C@H](Cc3ccccc3)N(CCC3CCCCC3)C(=O)C2=O)N(CC2CCCCC2)C1=O,11%,5%,?,5%,21
COC(=O)CC1(C(=O)OC)Oc2ccc(Br)cc2C(=O)N1c1cc(Cl)c(Cl)cc1Cl (centres undefined),?,-28%,8.2µM*,5.8µM*,-23
COc1cccc(C(C(=O)NCc2ccco2)N(C(=O)Cn2nnc3ccccc32)C2CC2)c1OC (centres undefined),11%,13%,18µM*,13µM*,7
O=C(Nc1ccc(Br)cc1)c1cccc2c1C(=O)N(C1CCCCC1)C2,6%,4%,-27%,-2%,3
Cc1cn(-c2cccnc2)c(C)c1CNC[C@H]1O[C@@H](n2cnc3c(N)ncnc32)[C@H](O)[C@@H]1O,5%,0%,18µM*,9.2µM*,28
CCOC(=O)c1c(S(=O)(=O)NCC(=O)Nc2ccc(F)cc2)c(C)n(C)c1C,-1%,-4%,9%,22%,-2
OCCNc1nc2ccccc2n1CCN1CCCCC1,3%,21%,-13%,2%,-7
COc1cc(/C=N/NC(=O)CCN2CCN(C(c3ccccc3)c3ccccc3)CC2)ccc1O,-1%,?,13µM*,12µM*,-11
Cc1ccc2sc(N(CCCN(C)C)C(=O)CN3C(=O)c4ccccc4C3=O)nc2c1C,16µM*,?,21µM*,21µM*,?
N#Cc1ccccc1NC(=O)CSc1nnc(N)s1,·,·,1%,-13%,·
CC(=O)c1ccc(NC(=O)CCCN2C(=O)COc3ccc(C)cc32)cc1,0%,-6%,?,-18%,4
CCOCCCNC(=O)C1CCC(CNS(=O)(=O)c2ccc(NC(C)=O)cc2)CC1 (centres undefined),·,·,-5%,-11%,·
CC(NC(=O)c1ccc(NC(=O)CC2SC(N3CCCC3)=NC2=O)cc1)c1ccccc1 (centres undefined),0%,17%,-2%,-2%,0
CCCn1cnc2c(SCc3ccccc3F)nc(N)nc21,-19%,?,-28%,?,-23
CC(C)COc1ccc(C(=O)N(Cc2ccco2)C2CCS(=O)(=O)C2)cc1 (centres undefined),-1%,-2%,?,16µM*,2
Cc1ccc(-c2cc(C(=O)NCc3ccccc3)c3c(-c4ccc(C)cc4)[nH]nc3n2)cc1,·,·,12%,9%,·
O=C(NC1CCOCC1)C1CCC(=O)N(Cc2ccc(Cl)cc2)C1 (centres undefined),3%,-2%,-2%,-2%,i
O=C1NC[C@H](c2ccccc2)OC(=O)[C@H](Cc2ccc(F)cc2)CC/C=C/C[C@H]1CC(=O)N(CCO)Cc1ccccc1,26µM*,·,26µM*,?,?
CCCn1ncc(CN2CCC(CO)(CC3CCCCO3)CC2)c1C (centres undefined),13%,15%,5%,-4%,2
CCCCCOc1ccc(C(=O)NCC(=O)NCC(=O)OCC)cc1,?,?,18µM*,21µM*,31
Cc1ccc(-c2nnn(CC(=O)N(c3ccccc3)C(C(=O)NC3CCCC3)c3ccncc3)n2)o1 (centres undefined),5%,1%,9%,9%,13
CC1=NNC(=O)C1C(c1ccccc1)C(C#N)C#N (centres undefined),2%,12%,-27%,-1%,?
SMILES,HT1080-NT tox,HT1080 IDH1KD tx,DT40 TDP1 CPT,DT40 TDP1 no CPT,IL1B secr inh
Cc1ccc(NC(=O)CSCC(=O)OC(C)C(=O)Nc2ccccc2C)cc1 (centres undefined),5%,3%,1%,-4%,9
CCOc1nc2cnccc2n(CC(=O)Nc2ccc(C)c(C)c2)c1=O,8%,9%,-22%,-21%,-1
COC(=O)CCC(=O)N1CCCC(N2CCN(c3cccc(C(F)(F)F)c3)CC2)C1 (centres undefined),-1%,-9%,?,-29%,-4
CCCCOc1ccc(C(=O)NCC(=O)NCCOc2ccccc2)cc1,2%,-3%,1%,-25%,2
CC1(S(=O)(=O)O)CC(=O)c2ccccc2C1=O (centres undefined),18µM*,21µM*,7.3µM*,5.2µM*,?
CC1CC(C)CN(CCCNC(=O)c2ccc3c(c2)N(Cc2ccccc2)C(=O)c2ccccc2S3=O)C1 (centres undefined),-1%,-15%,?,?,?
O=C(O)c1ccc(N/N=C/c2ccc(-c3cccc(Cl)c3)o2)cc1,10µM*,16µM*,?,-11%,-13
COc1ccc(N(CC(=O)N2CCOCC2)S(C)(=O)=O)cc1OC,14%,6%,3%,21%,-1
COc1ccc(CCC(C)NCC2CCCCC2)cc1 (centres undefined),-23%,-7%,?,18µM*,-18
CCCCn1c(SCC(=O)NCc2ccco2)nc2c(sc3ccccc32)c1=O,?,7%,?,-12%,10
Oc1cccc(C2c3[nH]c4ccccc4c3CCN2Cc2ccoc2)c1 (centres undefined),1%,-3%,-26%,-25%,-4
CCCCCCSc1cccc(-c2nc3ccc(Cl)cn3c2NCCCC)c1,6%,0%,16µM*,13µM*,3
CC(=O)Nc1ccc(S(=O)(=O)NCc2cc(=O)n(C)c(=O)n2C)cc1,-2%,7%,4%,5%,11
C=CC(=O)Nc1cccc(CN2C(=O)N(c3cc(OC)cc(OC)c3)Cc3cnc(NCCCCN(CC)CC)nc32)c1,-14%,1%,-12%,?,-60*
Cc1cc(C)c(C)c(S(=O)(=O)N2CCC(C(=O)NCCCN3CCOCC3)CC2)c1C,-11%,8%,-9%,-1%,5
O=C(NCCOc1ccc(Cl)cc1)C1CC(=O)N(c2ccc3c(c2)OCCO3)C1 (centres undefined),-7%,-6%,-2%,-16%,-9
COc1ccc(-c2ccnc(-c3ccc(O)cc3)n2)cc1,4.1µM*,1.5µM*,1.6µM*,1.8µM*,0
CCOC(=O)c1ccc(-c2ccc3c(=O)c4ccccc4n(C)c3c2)cc1F,7%,18%,15µM*,?,45
CC(C)(C)c1ccc(Cn2c(Cc3ccccc3)nc3ccccc32)cc1,·,·,7.3µM*,6.5µM*,·
Cc1cccc(C)c1NS(=O)(=O)c1ccc2c(c1)[C@H]1C=CC[C@H]1[C@@H](c1ccc(Cl)cc1)N2,·,·,16µM*,13µM*,·
COc1cc(CC(=O)NC(c2ccccc2)c2ccccc2)cc(OC)c1OC,3%,11%,15µM*,13µM*,28
COc1ccc(C)cc1NC(=O)CSc1nc2ccccc2nc1N1CCOCC1,·,·,?,23µM*,·

# Bioassay records deposited in PubChem by National Center for Advancing Translational Sciences (NCATS).
